Assay results taken from PubChem BioAssay (Tox21).
Records with an inconclusive call do not appear. Active and inactive are the calls of the source. Unless noted, the call rests on the fitted dose curve; in most records, active means well fitted curve in the direction sought with a large enough effect in the repeat runs; inconclusive means weak or mixed curves; inactive means no such curve, though single readings can be large; an effect the other way counts as inactive or inconclusive.

Assays:
[1] = qHTS assay to identify small molecule agonists of the vitamin D receptor (VDR) signaling pathway - cell viability counter screen (AID 743224); further: series mostly up to about 63 µM; nearly all actives have a fitted effect of over 50% in size
In short: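 VDR-bla cells, 4 h after plating, exposed to compounds for 16 h at 37C; viability then read in the same wells as CellTiter-Glo luminescence after 30 min at room temperature, following the bla FRET read.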

[2] = qHTS assay to identify small molecule antagonists of the vitamin D receptor (VDR) signaling pathway - cell viability counter screen (AID 743225); further: nearly all actives have a fitted effect of over 50% in size
In short: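 Viability counter screen run in the same wells as the beta-lactamase reporter assay: HEK 293T VDR-UAS-bla cells, 16 h compound exposure at 37C with 3 nM (final) 1-alpha,25-dihydroxyvitamin D3. CellTiter-Glo luminescence, 30 min, room temperature.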

[3] = qHTS assay to identify small molecule agonists of the NFkB signaling pathway (AID 1159509; active means well fitted curve in the direction sought with a large enough effect in the signal ratio in the repeat runs, not every such curve was filed as active; the % refers to the signal ratio; further: series mostly up to about 61 µM)
In short: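 ME-180 NFkB-bla, 2,000 cells/well, overnight plating; cpd pinned in DMSO, 5 h 37 C; B/G FRET substrate 1.5 h RT; ex 405, em 460/530 nm.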

[4] = qHTS assay to identify small molecule agonists of the NFkB signaling pathway - cell viability counter screen (AID 1159515; calls by dose curve; further: series mostly up to about 61 µM; nearly all actives have a fitted effect of over 55% in size)
In short: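 NFkB-bla ME-180 cells, 2,000/well, plated overnight at 37 C; compound added for 5 hr at 37 C. Viability read in the same wells as the bla reporter, by CellTiter-Glo luminescence after 30 min at room temperature.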

[5] = qHTS assay to identify small molecule agonists of the endoplasmic reticulum stress response signaling pathway (AID 1159516; active means well fitted activation curve with a large enough effect in the signal ratio in the repeat runs, not every such curve was filed as active; the % refers to the signal ratio)
In short: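 CellSensor ESRE-bla HeLa cells, 1,500 per well, plated overnight, then exposed to compounds for 5 hr at 37 C. Beta-lactamase reporter read with LiveBLAzer B/G FRET substrate after 2 hr at room temperature, 405 nm excitation, 460 and 530 nm emission.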

[6] = qHTS assay to identify small molecule agonists of the endoplasmic reticulum stress response signaling pathway - cell viability counter screen (AID 1159517; calls by dose curve;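 further: HeLa cells carrying an ER stress response element beta-lactamase reporter; series mostly up to about 61 µM; nearly all actives have a fitted effect of over 50% in size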)
In short: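 CellTiter-Glo was added to wells already read for beta-lactamase FRET, and luminescence was recorded 30 min later. Cells: ESRE-bla HeLa, 1,500 per well, compound exposure 5 hr at 37 C.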

[7] = qHTS assay to identify small molecule antagonists of the retinoid-related orphan receptor gamma (ROR-gamma) signaling pathway - cell viability counter screen (AID 1159520); further: nearly all actives have a fitted effect of over 50% in size; further: potency means the concentration at half of the fitted maximal effect
In short: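 Tet-on ROR gamma CHO cells (1,000/well) were plated 4 hr, given compounds in DMSO for 2 hr at 37 C, then induced with 1 uM final doxycycline for 16 hr. Viability was read as ATP by CellTiter-Glo luminescence after 30 min.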

[8] = target: Nuclear receptor ROR-gamma (Homo sapiens) (UniProt P51449); test: qHTS assay to identify small molecule antagonists of the retinoid-related orphan receptor gamma (ROR-gamma) signaling pathway (AID 1159521)
In short: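 Luminescence readout (ONE-Glo, 30 min RT) after 16 h doxycycline induction; loss of signal scored as antagonism. CHO cells with TET-inducible RORγ and RORE-LUC reporter; compounds added 2 h before 1 uM final doxycycline.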

[9] = qHTS assay to identify small molecule agonists of the AP-1 signaling pathway - cell viability counter screen (AID 1159525; calls by dose curve; further: nearly all actives have a fitted effect of over 55% in size)
In short: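 ME-180 AP-1-bla, 2500 cells/well, Opti-MEM + 0.5% dialyzed FBS; overnight 37 °C; cpd 15-pt titration, 5 h 37 °C; CellTiter-Glo 30 min RT; luminescence read; normalised to TOAB and DMSO controls.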

[10] = qHTS assay to identify small molecule agonists of the AP-1 signaling pathway (AID 1159526; calls by dose curve)

Measured: Potency

Cc1cc(C)c(NC(=O)CN(CC(=O)O)CC(=O)O)c(C)c1Br
inactive: all assays above

Nc1ncnc2c1ncn2Cc1c(F)cccc1Cl
inactive: all assays above

Nc1nc(F)nc2c1ncn2[C@@H]1O[C@H](CO)[C@@H](O)[C@@H]1O
inactive: all assays above

C1C2OC2C2C1C1CC2C2OC12 (configuration not stated)
not listed: [8]
inactive: all other assays above

CC1(C)SC(C)(C)SC(C)(C)S1
not listed: [2] | [8]
inactive: all other assays above

C=CCSCC1Nc2cc(Cl)c(S(N)(=O)=O)cc2S(=O)(=O)N1 (configuration not stated)
not listed: [9]
inactive: all other assays above

CO[Si](CCCNCCC[Si](OC)(OC)OC)(OC)OC
not listed: [9]
inactive: all other assays above

O=[N+]([O-])c1ccc(CCO)cc1
not listed: [2] | [9]
inactive: all other assays above

COC(=O)C1=C(C)NC(C)=C(C(=O)OCC(C)=O)C1c1ccccc1[N+](=O)[O-] (configuration not stated)
not listed: [9]
inactive: all other assays above

CCC(C)(C)C1CCC(OC)CC1 (configuration not stated)
active: [7] 48.6 µM
not listed: [2] | [9]
inactive: all other assays above

Fc1ccccc1-c1ccccc1
not listed: [9]
inactive: all other assays above

CC1(C)OC(=O)Nc2ccc(Br)cc21
not listed: [8]
inactive: all other assays above

C=CC(=O)N1CCOCC1
not listed: [8]
inactive: all other assays above

CCC(=O)Nc1cccc(N)c1
not listed: [8]
inactive: all other assays above

COCCOC(=O)CC#N
not listed: [2] | [8]
inactive: all other assays above

CC(C)(C)OC(=O)N1C[C@@H](F)C[C@H]1C(=O)O
not listed: [9]
inactive: all other assays above

Cc1ccccc1Br
not listed: [9]
inactive: all other assays above

CC(C)CCCC(C)CCCC(C)CCCCC(C)CCCC(C)CCCC(C)C (configuration not stated)
not listed: [1]
inactive: all other assays above

COc1ccc(COC=O)cc1
not listed: [9]
inactive: all other assays above

CNC(=O)c1c(I)c(NC(=O)CCCCC(=O)Nc2c(I)c(C(=O)O)c(I)c(C(=O)NC)c2I)c(I)c(C(=O)O)c1I
not listed: [9]
inactive: all other assays above

COc1cccc(Br)c1
not listed: [2] | [9]
inactive: all other assays above

C=C(C)C(=O)NCCCN(C)C
not listed: [9]
inactive: all other assays above

O=C(O)c1cccc(C(=O)O)n1
not listed: [8]
inactive: all other assays above

O=Cc1ccccc1[N+](=O)[O-]
not listed: [9]
inactive: all other assays above

CCC(=O)c1cccc(Cl)c1
not listed: [9]
inactive: all other assays above

CN(C)CCn1nnnc1SCC1=C(C(=O)O)N2C(=O)[C@@H](NC(=O)Cc3csc(N)n3)[C@H]2SC1
not listed: [9]
inactive: all other assays above
